“And” between values parts separate entries of the source, which are not always exact repeats. Identical values can stand only once. The source made the active and inactive calls. How the source made its calls: active means hit-call score of the fitted dose curve at least 0.9, where 1 is the maximum; inactive means score below 0.9.

Read-out in the test: Monokine induced gamma interferon (MIG), CXCL9 (gene 4283)
Description: BSK_KF3CT_MIG: BioMAP Diversity Plus: KF3CT Assay for Monokine induced gamma interferon (MIG) Biomarker Activity (AID 2284248). The settings on record: primary human keratinocytes with fibroblasts. As to the method:
BSK_KF3CT is a cell-based, multiplexed-readout assay that uses keratinocytes and foreskin fibroblasts, a human skin primary cell co-culture, with measurements taken at 24 hours after chemical dosing in a 96-well plate.BSK_KF3CT_MIG is an assay component measured in the BSK_KF3CT assay. It measures MIG antibody related to regulation of gene expression using ELISA technology.Data from the assay component BSK_KF3CT_MIG was analyzed at the endpoint, BSK_KF3CT_MIG, in the positive analysis fitting direction relative to DMSO as the negative control and baseline of activity. Using a type of binding reporter, gain or loss-of-signal activity can be used to understand protein changes. To generalize the intended target to other relatable targets, this assay endpoint is annotated to the 'cytokine' intended target family, where the subfamily is 'chemotactic factor'.
The levels of cell surface (or secreted, indicated by the prefix "s") biomarker endpoints were measured by ELISA. Overt cytotoxicity to cells in confluent adherent cultures (all systems other than the BT system) was assessed by measuring total protein levels using sulforhodamine B (SRB) staining in parallel cultures at the time of biomarker measurements, indicated as SRB endpoints. For proliferation assays for adherent cell types, individual cell types are cultured at sub-confluence and relative cell numbers quantified by SRB staining at time points optimized for each system (48 h: 3C and CASM3C systems; 72 h: BT and HDF3CGF systems; 96 h: SAg system). SRB was performed by staining cells with 0.1% SRB after fixation with 10% TCA and reading wells at 560 nm.Viability and proliferation of PBMC (T cells) was quantified by Alamar Blue reduction for the SAg and BT systems. For PBMC viability (referred to as PBMC Cytotoxicity within the assay endpoint names), cells were plated (75,000/well in a 96-well plate) and then chemical samples added for 1 h before addition of activators, SEB and TSST-1 (20 ng/mL final concentration each). Cells were incubated for 90 h. Then, Alamar Blue (20 uL/well) (Invitrogen, Cat DAL1100) was added for 6 h, and the plates were read with a fluorescence microplate reader at 546/580 nm (excitation/emission). For PBMC proliferation, cells were plated and activated as above but incubated for only 16 h prior to addition of Alamar Blue. Plates were read after 6 h.
Take `c1ccc(OCCOc2ccccc2)cc1`: the outcome was inactive.
As to `OCC(F)(OC(F)(F)C(F)(OC(F)(F)C(F)(F)C(F)(F)F)C(F)(F)F)C(F)(F)F` (stereo not drawn), the AC50 – broadly, the concentration giving half of the maximal activity seen – is 5.41 µM (active) and 3.33 µM (active).
`CCCO[Si](OCCC)(OCCC)OCCC`: the outcome was inactive.
Same read-out and setting: the same measure for `CCCCN(CCO)CCO`: “inactive”.
On the same count and under the same terms, the same measure for `O=C(O)C(F)(F)OC(F)(F)C(F)(F)OC(F)(F)C(F)(F)C(F)(F)C(F)(F)F`: “inactive”; for `O=S(=O)(O)C(F)(F)C(F)(F)OC(F)(F)C(F)(F)F`: “inactive”.
Same read-out and setting: then `O=C(O)C(F)(F)C(F)(F)C(F)(F)C(F)(F)C(F)(F)C(F)(F)C(F)(F)C(F)F`, with “inactive”; and `CC(=O)c1ccc(C)cc1`, with “inactive”; and `CC(C)(CO)CO`, with “inactive”.
Take `C=C(C)C(=O)OCCC(F)(F)C(F)(F)C(F)(F)C(F)(F)C(F)(F)C(F)(F)C(F)(F)C(F)(F)F`: the outcome was inactive.
The same measure, in the same setting: the same measure for `CCn1cc(C(=O)O)c(=O)c2ccc(C)nc21`: “inactive”; for `C=C(F)C(=O)OC(C(F)(F)F)C(F)(F)F`: “inactive”; for `CC(C)CCCC(C)(C)O`: “inactive”.

For the origin of these results see PubChem BioAssay (EPA / NIEHS).
